This note sets out measurements from PubChem BioAssay (NCI).

Test systems include HCT-15 colon; HT29 colon; SNB-75 CNS; SNB-19 CNS; U251 CNS; PC-3 prostate; SK-MEL-5 melanoma; UACC-62 melanoma; LOX IMVI melanoma; SK-MEL-28 melanoma; SK-MEL-2 melanoma; EKVX NSCLC; UO-31 renal; TK-10 renal; ACHN renal; CAKI-1 renal; A498 renal; CCRF-CEM leukemia; MOLT-4 leukemia; SN12C renal.
Common to all, as to test: NCI-60 one-dose screen, 48 h (100 = growth as untreated, 0 = no growth, -100 = all killed)
What all share (settings): 10 µM

The structures appear in SMILES notation. The panel holds about 83,000 compounds, 20% with a hit somewhere; the sample as a whole holds those more often.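 Cell lines were cultured in 96-well plates, exposed to a single compound concentration, and assessed for percent growth 48 hours later.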 A number with no mark means an inactive call. Calls of active or inactive are those of the source. How the source made its calls: active means growth percent below 10; inactive means the rest.

Turning to `N#Cc1c(NC(=O)c2ccc(C(O)(C(F)(F)F)C(F)(F)F)cc2)sc2c1CCC(=O)C2`, the growth with HCT-15 colon is -68.7% (active); in the experiment with HT29 colon, -34.5% (active); in the experiment with SNB-75 CNS it was 16.9%; in the experiment with SNB-19 CNS, -15.9% (active); in the experiment with U251 CNS, -91.1% (active); in the experiment on PC-3 prostate, -44.8% (active). Moreover, the growth with SK-MEL-5 melanoma was -99.1% (active); in the experiment on UACC-62 melanoma it was -88.3% (active); in the experiment with LOX IMVI melanoma it was -96.4% (active); in the experiment with SK-MEL-28 melanoma, -87.1% (active); in the experiment on SK-MEL-2 melanoma, -27.4% (active); in the experiment on EKVX NSCLC, -89.6% (active). Further, the growth is -98.8% (active) in the experiment with UO-31 renal; 2.24% (active) with TK-10 renal; -98.3% (active) with ACHN renal; -68.9% (active) with CAKI-1 renal; 13.6% with A498 renal; 1.92% (active) in the experiment with CCRF-CEM leukemia. Also, the growth with MOLT-4 leukemia is -40.9% (active).

For `CC(=O)OC[C@@]1(C)C2CC[C@]3(C)C(CC=C4C5CC(C)(C)CC[C@]5(C(=O)Nc5ccccc5)CC[C@]43C)[C@@]2(C)C[C@@H](OC(C)=O)[C@@H]1OC(C)=O` (stereo partly specified), the growth is 25.1% in the experiment with HCT-15 colon; 28.5% in the experiment on HT29 colon; 58.4% in the experiment on SNB-75 CNS; 39.9% with SNB-19 CNS; 39.9% in the experiment on U251 CNS; 27.7% with PC-3 prostate. Moreover, the growth is 2.74% (active) in the experiment with SK-MEL-5 melanoma; 31% with UACC-62 melanoma; 3.23% (active) with LOX IMVI melanoma; 59.2% with SK-MEL-28 melanoma; 35.4% in the experiment with SK-MEL-2 melanoma; 26.8% in the experiment with EKVX NSCLC. Also, the growth in the experiment on UO-31 renal is 33.1%; in the experiment with TK-10 renal, 53.1%; in the experiment with ACHN renal it was 34.4%; with CAKI-1 renal, 37.2%; in the experiment on A498 renal, 64.6%; in the experiment on CCRF-CEM leukemia, 29.7%. The growth in the experiment on MOLT-4 leukemia was 24.4%.

Take `O=C(CNc1nc(-c2ccccc2)cs1)Nc1ccccc1`: the growth in the experiment on HCT-15 colon is -70.6% (active); in the experiment with HT29 colon it was -53.9% (active); in the experiment on SNB-75 CNS, 29.2%; in the experiment with SNB-19 CNS, -68.4% (active); with U251 CNS it was -85.2% (active); in the experiment on PC-3 prostate it was 12.3%. The growth is -99.5% (active) in the experiment on SK-MEL-5 melanoma; -90.1% (active) with UACC-62 melanoma; -90.1% (active) in the experiment on LOX IMVI melanoma; -60.1% (active) with SK-MEL-28 melanoma; -68.8% (active) with SK-MEL-2 melanoma; -93.3% (active) with EKVX NSCLC. Further, the growth with UO-31 renal is 17.9%; in the experiment on TK-10 renal, -79.4% (active); in the experiment on ACHN renal, -27.4% (active); in the experiment on CAKI-1 renal it was 5.53% (active); with A498 renal it was -4.95% (active); in the experiment with CCRF-CEM leukemia, 14.9%. Besides, in the experiment on MOLT-4 leukemia, the growth was -3.86% (active).

As for `COc1cccc(/C=N/NC(=O)c2ccc3nc(-c4ccc(Cl)cc4)[nH]c3c2)c1O`, the growth is 4.8% (active) in the experiment on HCT-15 colon; -79.7% (active) in the experiment with HT29 colon; -81.8% (active) with SNB-75 CNS; -98.6% (active) with SNB-19 CNS; -90.8% (active) with U251 CNS; -55.1% (active) in the experiment on PC-3 prostate. Also, the growth is -98% (active) in the experiment with SK-MEL-5 melanoma; -92% (active) in the experiment on UACC-62 melanoma; -97.2% (active) with LOX IMVI melanoma; -98.3% (active) in the experiment with SK-MEL-28 melanoma; -95.1% (active) in the experiment on SK-MEL-2 melanoma; -53.8% (active) in the experiment with EKVX NSCLC. Moreover, the growth with UO-31 renal is -2.17% (active); in the experiment on TK-10 renal, -11.1% (active); in the experiment on ACHN renal it was -34% (active); with CAKI-1 renal it was -66.1% (active); with A498 renal it was -69.1% (active); with CCRF-CEM leukemia it was -40.6% (active). For the same compound, the growth in the experiment on MOLT-4 leukemia was -50.4% (active).

For `O=c1c2ccccc2nc(COc2ccccc2)n1/N=C/c1ccc(F)cc1`, the growth in the experiment with HCT-15 colon is 76.5%; in the experiment on HT29 colon, 61.4%; with SNB-75 CNS, 105%; in the experiment on SNB-19 CNS, 87.7%; in the experiment with U251 CNS, 101%; with PC-3 prostate, 76.2%. Also, the growth was 68.5% in the experiment on SK-MEL-5 melanoma; 62.9% with UACC-62 melanoma; 94.9% with LOX IMVI melanoma; 96% with SK-MEL-28 melanoma; 94.5% with SK-MEL-2 melanoma; 92.1% in the experiment on EKVX NSCLC. Further, the growth with SN12C renal is 86.5%; in the experiment on TK-10 renal it was 105%; with ACHN renal, 91.1%; with CAKI-1 renal, 94.3%; in the experiment on A498 renal, 106%; in the experiment on CCRF-CEM leukemia, 86.2%. For the same compound, the growth in the experiment with MOLT-4 leukemia is 72.9%.

`COc1ccc(/C=C/C(=O)c2ccc(NC(=O)CN3C(=O)NC(C)(c4ccccc4)C3=O)cc2)cc1` (stereo unspecified): the growth is 75.7% with HCT-15 colon; 67.6% in the experiment with HT29 colon; 96.8% in the experiment on SNB-75 CNS; 91.8% in the experiment with SNB-19 CNS; 67.7% with U251 CNS; 61.4% in the experiment with PC-3 prostate. In addition, the growth was 60.1% in the experiment with SK-MEL-5 melanoma; 50% with UACC-62 melanoma; 56.5% in the experiment with LOX IMVI melanoma; 93.8% in the experiment with SK-MEL-28 melanoma; 93.4% in the experiment with SK-MEL-2 melanoma; 91% in the experiment on EKVX NSCLC. Also, the growth was 95.3% with SN12C renal; 109% with TK-10 renal; 84.5% with ACHN renal; 79% in the experiment with CAKI-1 renal; 119% with A498 renal; 78.3% in the experiment on CCRF-CEM leukemia. For the same compound, the growth with MOLT-4 leukemia is 49.7%.

On to `O=C1CCC(N2Cc3c(C#CCCCNC(=O)c4ccc(NC(=O)[C@@H]5NC6(CCCCC6)[C@@]6(C(=O)Nc7cc(Cl)ccc76)[C@H]5c5cccc(Cl)c5F)cc4)cccc3C2=O)C(=O)N1` (stereo partly specified), for which the growth in the experiment on HCT-15 colon is 41.8%; in the experiment on HT29 colon, 51.5%; in the experiment on SNB-75 CNS, 56.1%; in the experiment with SNB-19 CNS, 58.8%; with U251 CNS, 55.4%; in the experiment on PC-3 prostate it was 51.8%. Moreover, the growth in the experiment on SK-MEL-5 melanoma was 5.4% (active); in the experiment with UACC-62 melanoma, 17.3%; in the experiment on LOX IMVI melanoma, 27.5%; in the experiment on SK-MEL-28 melanoma, 62.2%; with SK-MEL-2 melanoma, 76.4%; with EKVX NSCLC, 51.6%. Moreover, the growth with UO-31 renal was 30.3%; with TK-10 renal, 79.8%; in the experiment on ACHN renal, 26.2%; in the experiment on CAKI-1 renal it was 36.1%; in the experiment with A498 renal, 94.9%; with CCRF-CEM leukemia, 47.9%.

Turning to `N#Cc1c(NC(=O)c2ccc(C(F)(F)F)cc2)sc2c1CCC(O)=C2`, the growth is 9.23% (active) in the experiment with HCT-15 colon; 38.2% in the experiment with HT29 colon; -3.93% (active) with SNB-75 CNS; 55.9% in the experiment with SNB-19 CNS; 28.2% in the experiment with U251 CNS; 49.2% in the experiment with PC-3 prostate. For the same compound, the growth was -28.8% (active) with SK-MEL-5 melanoma; 13.8% with UACC-62 melanoma; 23.9% with LOX IMVI melanoma; 41.6% in the experiment on SK-MEL-28 melanoma; 8.44% (active) in the experiment on SK-MEL-2 melanoma; 16.9% in the experiment with EKVX NSCLC. For the same compound, the growth in the experiment with UO-31 renal is 23.9%; in the experiment with TK-10 renal it was 71.9%; with ACHN renal it was 44.1%; in the experiment with CAKI-1 renal, 31.9%; with A498 renal it was 74.2%; with CCRF-CEM leukemia it was 6.68% (active). Besides, the growth in the experiment with MOLT-4 leukemia is 13.8%.
